For 23 compounds, growth results are on record in PubChem BioAssay (NCI).

Among the test systems are T-47D breast; MDA-MB-435 melanoma; SW-620 colon; MCF7 breast; HCC-2998 colon; KM12 colon; BT-549 breast; HCT-116 colon.
Holding throughout (experiment): NCI-60 one-dose screen, 48 h (100 = growth as untreated, 0 = no growth, -100 = all killed)
Details in all cases: 10 µM unless noted

About 83,000 compounds went through this panel and 20% of them were active in at least one assay; those are over-represented in the sample as a whole.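 96-well plates, one dose, 48 hours. Percent growth reported; active if below 10.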 Unmarked numbers belong to inactive results. Activity calls are given as the source filed them.

On to `Cc1cc2c(F)c(Oc3ncnc(Nc4ccc(N5C[C@@H](C)N[C@@H](C)C5)cc4)c3C#N)cc(F)c2[nH]1`, for which the growth with T-47D breast is -1.93% (active); in the assay with MDA-MB-435 melanoma it was 19.9%; in the assay with SW-620 colon, 3.6% (active); in the assay with MCF7 breast, 12.3%; in the assay with HCC-2998 colon, 84.1%; in the assay on KM12 colon it was 11.9%.

For the compound `CC(C)n1nc(C#Cc2cccc(O)c2)c2c(N)ncnc21`, the growth with BT-549 breast was -65.4% (active); in the assay with MDA-MB-435 melanoma, -25.8% (active); in the assay with SW-620 colon, 0.77% (active); with MCF7 breast it was 0.624% (active); in the assay on HCT-116 colon, -63.8% (active); in the assay on HCC-2998 colon, -2.82% (active). Further, the growth with KM12 colon was -7.5% (active).

Take `CCc1nc2ccccc2[nH]1`: the growth in the assay on T-47D breast is 123%; with MDA-MB-435 melanoma, 113%; with SW-620 colon, 104%; with MCF7 breast it was 88.7%; with HCT-116 colon it was 102%; in the assay with HCC-2998 colon it was 110%. Further, the growth in the assay with KM12 colon was 113%.

In the case of `Fc1ccc(Nc2nc(Nc3ccc(-c4nc5ccccc5[nH]4)cc3)c3cn[nH]c3n2)cc1`, the growth in the assay on T-47D breast is 12.1%; in the assay with MDA-MB-435 melanoma it was 90.3%; with SW-620 colon, 10.9%; in the assay with MCF7 breast it was 4.38% (active); in the assay with HCC-2998 colon, 82.9%; with KM12 colon, 54.4%.

`C=C1c2c(C)nn(-c3ccc(O)cc3)c2N(C)C23C[C@@H]1C1(C)c4c(C)nn(-c5ccc(O)cc5)c4N(C)C(C)(C[C@H]12)C3` (stereo not given in full): the growth in the assay with BT-549 breast was 28.6%; in the assay with MDA-MB-435 melanoma it was 18.7%; in the assay with SW-620 colon, 31.2%; with MCF7 breast, 5.99% (active); with HCT-116 colon, 8.9% (active); in the assay with HCC-2998 colon, 44.9%.

As to `COc1cc2oc(-c3cccc(C(=O)Nc4ccc(C#N)cc4)c3)cc(=O)c2c(O)c1OC`, the growth in the assay on BT-549 breast was 44.7%; in the assay with MDA-MB-435 melanoma, 68.3%; in the assay with SW-620 colon, 78%; with MCF7 breast, 48.5%; in the assay on HCT-116 colon, 55.5%; in the assay with HCC-2998 colon, 83.1%. Further, the growth with KM12 colon is 38.9%.

Take `O=C(CCl)N1c2cccc3cccc(c23)N(C(=O)CCl)C1c1cn(-c2ccccc2)nc1-c1cccc([N+](=O)[O-])c1`: the growth in the assay on T-47D breast is 87.7%; in the assay on MDA-MB-435 melanoma, 84.2%; with SW-620 colon, 35.4%; in the assay with HCT-116 colon it was 37.3%; with HCC-2998 colon, 104%; in the assay with KM12 colon it was 101%.

With `COc1cccc(CCC2CCCN(c3cc(C)nc(N)n3)C2)c1` (stereo not given), the growth in the assay on T-47D breast was 45.9%; in the assay with MDA-MB-435 melanoma, 0.575% (active); with SW-620 colon, 30.4%; with MCF7 breast, 17.8%; in the assay with HCT-116 colon, 7.36% (active); in the assay with HCC-2998 colon it was 39.4%. Further, the growth in the assay with KM12 colon was 20.5%.

Take `CCCCOc1ccc(NC(=O)n2nc(N=NN(C)C)c3ccc(Cl)cc32)cc1`: the growth was 98.8% with BT-549 breast; 106% with MDA-MB-435 melanoma; 106% in the assay with SW-620 colon; 85.2% with MCF7 breast; 91.3% in the assay on HCT-116 colon; 113% with HCC-2998 colon. In addition, in the assay on KM12 colon, the growth was 110%.

Consider `CN1CCN(C(=O)[C@]23CCC(C)(C)C[C@@H]2C2=CC[C@@H]4[C@@]5(C)Cc6c([nH]c7ccccc67)C(C)(C)[C@@H]5CC[C@@]4(C)[C@]2(C)CC3)CC1`, for which the growth was 97% in the assay on BT-549 breast; 84.6% in the assay on MDA-MB-435 melanoma; 96.4% in the assay on SW-620 colon; 69.9% in the assay on MCF7 breast; 70.7% with HCT-116 colon; 99.4% with HCC-2998 colon. In addition, the growth in the assay on KM12 colon was 76.3%.

Consider `O=C(O)c1ccccc1C(=O)Nc1ccc(Cl)cc1`, for which the growth is 87.2% in the assay on T-47D breast; 93% in the assay with SW-620 colon; 103% in the assay on MCF7 breast; 96.3% in the assay with HCT-116 colon; 92.6% in the assay with HCC-2998 colon; 85.8% in the assay on KM12 colon.

For the compound `CCOc1cc(C2C(Cl)C(=O)N2n2cnnc2)ccc1O` (stereo not given), the growth in the assay on BT-549 breast is 93%; in the assay on MDA-MB-435 melanoma it was 96.2%; in the assay on SW-620 colon, 97.2%; with MCF7 breast it was 97.5%; in the assay with HCT-116 colon it was 93.3%; with HCC-2998 colon, 99.7%.

Turning to `COc1cc2nc(Nc3ccc(F)cc3)nc(N)c2cc1OC`, the growth in the assay on T-47D breast is 83.2%; with MDA-MB-435 melanoma, 96.2%; with SW-620 colon, 103%; with MCF7 breast, 82.9%; in the assay with HCT-116 colon, 89.4%; in the assay with HCC-2998 colon, 113%. For the same compound, the growth with KM12 colon is 94.7%.

Regarding `COc1ccc(/C=N/NC(=O)Cn2c(-c3ccc(S(C)(=O)=O)cc3)nc3cc(Cl)ccc32)cc1`, the growth in the assay with BT-549 breast was 43.1%; with MDA-MB-435 melanoma it was -17.8% (active); in the assay with SW-620 colon, 30.5%; in the assay on MCF7 breast, 17.2%; in the assay on HCT-116 colon it was 11.8%; in the assay on HCC-2998 colon it was 19.4%. The growth in the assay on KM12 colon is 13.3%.

As to `CC1(C)C(=O)/C(=C\c2cccnc2)C[C@]2(C)[C@H]3CC=C4[C@@H]5C[C@@](C)(C(=O)O)CC[C@]5(C)CC[C@@]4(C)[C@]3(C)CC[C@@H]12`, the growth with BT-549 breast is 96.6%; with MDA-MB-435 melanoma it was 103%; in the assay with SW-620 colon it was 107%; in the assay on MCF7 breast it was 87.7%; in the assay with HCT-116 colon it was 91.9%; in the assay on HCC-2998 colon, 108%. In addition, the growth with KM12 colon was 99.2%.

With `Clc1ccc2c(NCCCN3CCN(c4nc(N5CCOCC5)nc5ccccc45)CC3)ccnc2c1`, the growth was 59.3% in the assay on BT-549 breast; -86.5% (active) in the assay with MDA-MB-435 melanoma; -20.3% (active) in the assay with SW-620 colon; -3.49% (active) in the assay with MCF7 breast; -0.752% (active) with HCT-116 colon; -57.5% (active) in the assay with HCC-2998 colon. Besides, the growth with KM12 colon is 25%.

As to `CC(C)(C)CC(C)(C)Nc1c(-c2ccc(-c3ccccc3)cc2)nc2cnccn12`, the growth is 95% in the assay on BT-549 breast; 82.7% in the assay on MDA-MB-435 melanoma; 97.1% in the assay on SW-620 colon; 82.3% in the assay with MCF7 breast; 59.8% in the assay with HCT-116 colon; 93.7% in the assay with HCC-2998 colon. Also, the growth in the assay on KM12 colon was 79.9%.

`CS(=O)(=O)c1ccc(-c2nc3cc(Cl)ccc3n2CC(=O)N/N=C/c2ccc(Cl)cc2)cc1`: the growth in the assay on BT-549 breast was 41.8%; with MDA-MB-435 melanoma, 73.7%; with SW-620 colon it was 75%; with MCF7 breast it was 37.4%; in the assay with HCT-116 colon, 42.1%; in the assay with HCC-2998 colon, 73.5%. Also, the growth in the assay with KM12 colon is 41%.

Turning to `O=C1NN(C(=O)c2ccc(O)cc2)C(c2ccccc2)=N/C1=C\c1cn(-c2ccccc2)nc1-c1ccccc1`, the growth was 94.7% in the assay with BT-549 breast; 105% with MDA-MB-435 melanoma; 110% with SW-620 colon; 96% in the assay on MCF7 breast; 95.7% with HCT-116 colon; 104% with HCC-2998 colon. Also, in the assay on KM12 colon, the growth is 98.1%.

As to `COc1ccc(-n2ncn(CCCCCCn3cnn(-c4ccc(OC)cc4)c3=O)c2=O)cc1`, the growth in the assay with BT-549 breast is 101%; in the assay with MDA-MB-435 melanoma, 102%; in the assay with SW-620 colon, 95.2%; with MCF7 breast it was 92.7%; with HCT-116 colon it was 94.5%; in the assay with HCC-2998 colon it was 110%. Also, the growth in the assay on KM12 colon is 97%.

Turning to `C=C1c2c(C)nn(-c3ccc(N)cc3)c2N(C)C23CC1C1(C)c4c(C)nn(-c5ccc(N)cc5)c4N(C)C(C)(CC12)C3` (stereo not given), the growth in the assay on BT-549 breast is 72.7%; with MDA-MB-435 melanoma, 70.4%; with SW-620 colon it was 77.1%; in the assay with MCF7 breast, 24.8%; in the assay with HCT-116 colon, 33.5%; with HCC-2998 colon, 85.8%. Further, the growth with KM12 colon is 68.3%.

With `COc1ccc(Oc2nc(Nc3ccc(N4CCOCC4)nc3)ncc2NC(=O)c2cc(OC)cc(OC)c2)cc1`, the growth in the assay with BT-549 breast was 80.2%; in the assay with MDA-MB-435 melanoma, 32.7%; with SW-620 colon, 75.8%; in the assay with MCF7 breast, 63.8%; in the assay with HCT-116 colon, 72.1%; in the assay with HCC-2998 colon it was 95.2%. In addition, in the assay with KM12 colon, the growth is 64%.

As to `COC(=O)c1ccc2oc(NC(=O)c3ccc(N4CCOCC4)c([N+](=O)[O-])c3)nc2c1`, the growth in the assay on BT-549 breast is 95.7%; with MDA-MB-435 melanoma, 107%; in the assay with SW-620 colon, 100%; with MCF7 breast it was 94.1%; in the assay with HCT-116 colon, 93%; in the assay on HCC-2998 colon it was 105%. In the assay with KM12 colon, the growth is 102%.
